Experimental data as given in PubChem BioAssay (NCATS).
Calls of active or inactive are those of the source. The call rests on the fitted dose curve; in most records, active means well fitted curve in the direction sought with a large enough effect; inconclusive means small, poorly fitted or top-dose-only effect, or effect the other way, or another doubt; inactive means no such curve, though single readings can be large or run the other way.

Assay: Inducers of the Endoplasmic Reticulum Stress Response (ERSR) in human glioma: Validation (AID 504836)
Conditions: human glioma cells, ER stress response reporter; series mostly up to 38.3 µM
Excerpt: Primary protein unfolding takes place for many diseases, including diabetes and hypoxia, , and triggers a reaction in the cells called ER stress response (ERSR). ). ERSR is designed as a repair mechanism, but ultimately leads to cell death via apoptosis if conditions triggering protein unfolding persist (1). The molecular clue to ERSR activation is the enhancement of the expression of key molecular chaperones, including the glucose regulated protein (GRP) 78. GRP78 is the main sensor for protein folding and the main actuator of the ERSR.
In a collaboration between the Southern Research Institute and the NIH Chemical Genomics Center, a cell based screen was developed that reliably uses GRP78 as a sensor to identify small molecules as inducers of ERSR. In resting conditions, GRP78 binds proteins and acts as a natural repressor. Once unfolded proteins are present in the ER, GRP78 releases some of the repressors and binds to the unfolded proteins. The release of the repressors executes the ERSR program. Using a human glioma cell line in a miniaturized, luminescent format, a high-throughput screen was developed to identify actuators of the ERSR.
(1) Soboloff, J. and S. A. Berger (2002). "Sustained ER Ca2+ depletion suppresses protein synthesis and induces activation-enhanced cell death in mast cells." J Biol Chem 277(16): 13812-20.
NIH Chemical Genomics Center [NCGC]
NIH Molecular Libraries Probe Centers Network [MLPCN]
Assay Submitter (PI): Maurizio Grimaldi, Southern Research Institute
Stable transfected human glioma cell line, U87-MG, are dispensed at density 1000 cells/well into Greiner white solid bottom 1536-well assay plates. Compounds are transferred via Kalypsys pin tool equipped with 1536-pin array (10nl slotted pins, V&P Scientific, San Diego, CA). The assay plates will be incubated for 16 hours and developed by adding appropriate quantities of the Promega Bright Glo reagent. The plates will be incubated at room temperature for 10 minutes prior to being transferred into a ViewLux high-throughput CCD imager (PerkinElmer), wherein end-point measurements of luminescence are acquired.

| Structure (SMILES) | outcome |
| --- | --- |
| NC(N)=NCCC[C@H](N)C(=O)O | inactive |
| COc1ccc(CN(CCN(C)C)c2ccccn2)cc1 | inactive |
| CN(C(=O)CCCOc1ccc2[nH]c(=O)ccc2c1)C1CCCCC1 | inactive |
| Cn1cnc2c1c(=O)[nH]c(=O)n2C | inactive |
| C[C@]12CCC(=O)C=C1CC[C@@H]1[C@@H]2C(=O)C[C@@]2(C)[C@H]1CC[C@]2(O)C(=O)CO | inactive |
| C[C@]12CC[C@@H]3c4ccc(O)cc4CC[C@H]3[C@@H]1CCC2=O | inactive |
| CCCCCN(CCCCC)C(=O)C(CCC(=O)O)NC(=O)c1ccc(Cl)c(Cl)c1 (stereo not given) | inactive |
| CCCC(C(=O)OCCN(CC)CC)(c1ccccc1)c1ccccc1 | inactive |
| Brc1c(NC2=NCCN2)ccc2nccnc12 | inactive |
| CN1C[C@H](C(=O)N[C@]2(C)O[C@@]3(O)[C@@H]4CCCN4C(=O)[C@H](Cc4ccccc4)N3C2=O)C[C@@H]2c3cccc4[nH]cc(c34)C[C@H]21 | inactive |
| CC(C)(Oc1ccc(CCNC(=O)c2ccc(Cl)cc2)cc1)C(=O)O | inactive |
| O=C1CC2(CCCC2)CC(=O)N1CCCCN1CCN(c2ncccn2)CC1 | inactive |
| NC(N)=N/N=C/c1c(Cl)cccc1Cl | inactive |
| NS(=O)(=O)c1cc2c(cc1Cl)NC(C1CC3C=CC1C3)NS2(=O)=O (stereo not given) | inactive |
| Cc1ccc(C(=O)Nc2ccc(S(=O)(=O)O)c3cc(S(=O)(=O)O)cc(S(=O)(=O)O)c23)cc1NC(=O)c1cccc(NC(=O)Nc2cccc(C(=O)Nc3cc(C(=O)Nc4ccc(S(=O)(=O)O)c5cc(S(=O)(=O)O)cc(S(=O)(=O)O)c45)ccc3C)c2)c1 | inactive |
| CCN(CC)CCCC(C)Nc1c2ccc(Cl)cc2nc2ccc(OC)cc12 (stereo not given) | inactive |
| CNCCC(Oc1ccccc1OC)c1ccccc1 (stereo not given) | inactive |
| COc1nc(C)nc(Cl)c1NC1=NCCN1 | inactive |
| COC(=O)C1=CCCN(C)C1 | inactive |
| CCOC(=O)C(C)(C)Oc1ccc(Cl)cc1 | inactive |

| Structure (SMILES) | outcome |
| --- | --- |
| O=C(CCNNC(=O)c1ccncc1)NCc1ccccc1 | inactive |
| COC(=O)C1=C(C)NC(C)=C(C(=O)OC(C)(C)CN(C)CCC(c2ccccc2)c2ccccc2)C1c1cccc([N+](=O)[O-])c1 (stereo not given) | inactive |
| CCCn1cnc2c1c(=O)n(CCCCC(C)=O)c(=O)n2C | inactive |
| Cc1ccc(/C(=C\CN2CCCC2)c2ccccn2)cc1 | inactive |
| O=C1NCN(c2ccccc2)C12CCN(CCCC(c1ccc(F)cc1)c1ccc(F)cc1)CC2 | inactive |
| CC1=C(C)C(=O)C(CCCCC#CCCCC#CCO)=C(C)C1=O | inactive |
| C[n+]1cc2c3c(ccc2c2ccc4cc5c(cc4c21)OCO5)OCO3 | inactive |
| COc1cc(C(=O)OCCCN2CCCN(CCCOC(=O)c3cc(OC)c(OC)c(OC)c3)CC2)cc(OC)c1OC | inactive |
| C[C@]12C=CC(=O)C=C1CC[C@H]1[C@@H]3C[C@@H](O)[C@](O)(C(=O)CO)[C@@]3(C)C[C@H](O)[C@@]12F | inactive |
| CCN(CC)CC(=O)Nc1c(C)cccc1C | inactive |
| CNC[C@H](O)c1ccc(O)c(O)c1 | inactive |
| Cn1c(=O)c2c(ncn2C)n(C)c1=O | inactive |
| N[C@@H](Cc1c[nH]c2ccc(O)cc12)C(=O)O | inactive |
| NC1=NCC2c3ccccc3Cc3ccccc3N12 (stereo not given) | inactive |
| OC(CCN1CCCCC1)(c1ccccc1)C1CC2C=CC1C2 (stereo not given) | inactive |
| OC(CN1CCC(Cc2ccc(F)cc2)CC1)c1ccc(Cl)cc1 (stereo not given) | inactive |
| Cc1cccc(C)c1NC(=O)C(C)N (stereo not given) | inactive |
| C#CCN(C)Cc1ccccc1 | inactive |
| CN1Cc2c(N)cccc2C(c2ccccc2)C1 (stereo not given) | inactive |
| C#CCN(C)CCCOc1ccc(Cl)cc1Cl | inactive |
